The nature of experiment [1]: NCI Yeast Anticancer Drug Screen. Data for the rad50 strain (AID 155).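 Also: 0% = growth of vehicle-only cultures of the same strain.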 The conditions noted are these: S. cerevisiae rad50 strain growth inhibition; at 50.0 µM; hits give high values. The essentials: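 Relative growth inhibition (compound vs vehicle) was measured in yeast with a defined repair-gene alteration.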
A short description of experiment [2]: NCI Yeast Anticancer Drug Screen. Data for the mec2-1 strain (AID 157). The conditions noted are these: S. cerevisiae mec2-1 strain, at 50.0 µM, hits give high values. The essentials:
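mec2-1 yeast strain, carrying an alteration in DNA damage repair or cell cycle control, was exposed to compounds; growth inhibition was measured relative to vehicle-treated controls.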

Experiment [3] is described as follows: NCI Yeast Anticancer Drug Screen. Data for the sgs1 mgt1 strain (AID 161).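 Also: 0% = growth of cultures given vehicle only.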 The conditions noted are these: S. cerevisiae sgs1 mgt1 strain, at 50.0 µM, hits give high values. The essentials: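 Yeast cells carrying a defined DNA-repair defect were exposed to test compounds. Growth inhibition was measured relative to vehicle-treated controls.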
A short description of experiment [4]: NCI Yeast Anticancer Drug Screen. Data for the cln2 rad14 strain (AID 165).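 Also: 0% = growth equal to vehicle treated cultures.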 The note with it: S. cerevisiae cln2 rad14 strain, at 50.0 µM, hits give high values. The essentials:
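Yeast carrying cln2 and rad14 alterations (cell cycle control and DNA damage repair) were exposed to compounds. Growth inhibition was measured against vehicle-treated controls.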

A short description of experiment [5]: NCI Yeast Anticancer Drug Screen. Data for the bub3 strain (AID 167). The conditions noted are these: S. cerevisiae bub3 mutant strain, at 50.0 µM, hits give high values. The essentials: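 Screening used yeast with an engineered genetic alteration affecting cell cycle control. Compound-exposed cultures were compared with vehicle cultures, and reduced growth was taken as inhibition.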

The nature of experiment [6]: NCI Yeast Anticancer Drug Screen. Data for the mlh1 rad18 strain (AID 175). The note with it: S. cerevisiae mlh1 rad18 strain growth inhibition; at 50.0 µM; hits give high values. The essentials: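 Growth inhibition of the yeast strain was measured after compound exposure and expressed relative to vehicle-treated controls. The strain carries defined defects in DNA damage repair.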

Compounds without any hit were thinned out: in the full panel of roughly 79,000, 15% have a hit. Values without a mark were called inactive. Active and inactive are the calls of the source. Rule as the data show it: active = growth inhibition above about 70%; inactive = the rest. Where a SMILES comes first, the peptide text is derived from it. The star is where a group is joined. Cbz = O=C(OCc1ccccc1)*

Regarding `Cc1cc(C)c(CN(C)C)c(CC(O)c2ccccc2)c1` (stereo unspecified), the growth inhibition in experiment [1] was 10.8%; in experiment [2], -5.95%; in experiment [3], 7.4%; in experiment [4], -15%; in experiment [5] it was 3.45%; in experiment [6], -1.95%.
In the case of `CCCCCCCCCCCCCCCC1CCCC2CCCCC12` (stereo unspecified), the growth inhibition was -9.05% in experiment [1]; 9.25% in experiment [2]; 9.5% in experiment [3]; -5.85% in experiment [4]; 12.6% in experiment [5]; -26.4% in experiment [6].
`O=C1CCC2(c3ccccc3)Nc3ncccc3N12` (stereo unspecified): the growth inhibition was 33% in experiment [1]; 2.8% in experiment [2]; 6.6% in experiment [3]; 3.85% in experiment [4]; 23% in experiment [5]; 27.8% in experiment [6].
For `COc1ccc2c(c1)CC[C@@H]1[C@@H]2CC[C@@]2(C)[C@H]1C[C@@](C)(O)[C@H]2O`, the growth inhibition is -5.65% in experiment [1]; 3.05% in experiment [2]; -2.45% in experiment [3]; -59.9% in experiment [4]; 10.8% in experiment [5]; -11.7% in experiment [6].
`Cc1ccc(S(=O)(=O)SC(SCC(=O)c2ccc(Br)cc2)C(=O)c2ccc(Br)cc2)cc1` (stereo unspecified): the growth inhibition was 26.6% in experiment [1]; -10.4% in experiment [2]; 33.5% in experiment [3]; 19.9% in experiment [4]; -0.15% in experiment [5]; 13.2% in experiment [6].
`C=CC(C)(C)[C@@]12CC3C(=O)N[C@@H](Cc4ccccc4)C(=O)N3[C@@H]1N(C(C)=O)c1ccccc12` (stereo partly specified): the growth inhibition is 73.2% (active) in experiment [1]; 12.2% in experiment [2]; 16.7% in experiment [3]; 50.5% in experiment [4]; 45.6% in experiment [5]; 53.1% in experiment [6].
In the case of `Cn1c(=S)[nH]c2sc3c(c2c1=O)CCCCC3`, the growth inhibition in experiment [1] was 12.2%; in experiment [2] it was -0.6%; in experiment [3], 8.25%; in experiment [4] it was 6.65%; in experiment [5], -4.05%; in experiment [6] it was 8.4%.
As for `O=C(NC(Cc1ccccc1)C(=O)N1CCCC1C(=O)O)OCc1ccccc1` (stereo not drawn) (Cbz-Phe-Pro-OH; configuration not given here), the growth inhibition in experiment [1] was 7.75%; in experiment [2], 2.55%; in experiment [3], -7.05%; in experiment [4] it was -13.9%; in experiment [5] it was -1.75%; in experiment [6] it was 5.05%.
Turning to `Nc1ccc2[nH]cc(CCC(=O)O)c2c1`, the growth inhibition in experiment [1] is -11.8%; in experiment [2] it was -6.95%; in experiment [3], -4.45%; in experiment [4], -11.6%; in experiment [5], -60.6%; in experiment [6], 18.5%.
For `CC(C)OC(CCCl)c1ccccc1` (stereo unspecified), the growth inhibition in experiment [1] was -6.4%; in experiment [2], -45.5%; in experiment [3] it was -4.85%; in experiment [4], 5.6%; in experiment [5] it was -23.7%; in experiment [6] it was 3.1%.
As to `CCOC(=O)CC1NC(=O)CNC1=O` (stereo unspecified), the growth inhibition in experiment [1] was -9.2%; in experiment [2] it was 2.1%; in experiment [3], 5.3%; in experiment [4] it was -5%; in experiment [5], -1.65%; in experiment [6], -13.2%.
For the compound `CC1C(=NO)C(C)C(c2ccccc2)N(N=O)C1c1ccccc1` (stereo unspecified), the growth inhibition in experiment [1] is -12.6%; in experiment [2], -20.5%; in experiment [3], -6.1%; in experiment [4], 3.25%; in experiment [5], 0.45%; in experiment [6] it was 26.4%.
As to `CCc1n[nH]c(=O)n1/N=C/c1c(O)ccc2ccccc12`, the growth inhibition was 0.45% in experiment [1]; 10.8% in experiment [2]; 1.05% in experiment [3]; 9.05% in experiment [4]; 6% in experiment [5]; 18.9% in experiment [6].
Consider `S=c1o[nH]c(-c2ccccc2)c1C=Nc1ccccc1`, for which the growth inhibition in experiment [1] is -5.45%; in experiment [2], 17.5%; in experiment [3], 13.9%; in experiment [4] it was 26.6%; in experiment [5], 5.35%; in experiment [6], 6.15%.
`Oc1c(CN2CCN(c3ccccc3)CC2)cc(Br)c2cccnc12`: the growth inhibition is 34% in experiment [1]; 19.9% in experiment [2]; 41.4% in experiment [3]; -0.3% in experiment [4]; 9.4% in experiment [5]; 39.6% in experiment [6].
For `COC(=O)COc1ccc(Cl)cc1C(=O)O`, the growth inhibition in experiment [1] is 23.5%; in experiment [2], 6.1%; in experiment [3] it was 9.8%; in experiment [4], -11.8%; in experiment [5] it was 27.5%; in experiment [6], 17.1%.
On to `CCCN=C(N)NC#N`, for which the growth inhibition in experiment [1] is 16.9%; in experiment [2] it was 0.8%; in experiment [3], -2.4%; in experiment [4] it was 7.85%; in experiment [5] it was -16.6%; in experiment [6], 15.1%.
As to `COc1cc(C(CC(=O)O)CC(=O)O)cc(OC)c1OC`, the growth inhibition in experiment [1] is -2.45%; in experiment [2], -8.8%; in experiment [3] it was 25.4%; in experiment [4], 7.05%; in experiment [5], 15.6%; in experiment [6], 12.6%.
Regarding `CCOC(=O)NC(=O)c1cn(C2OC(CO)C(O)C2O)c(=O)[nH]c1=O` (stereo unspecified), the growth inhibition in experiment [1] was 10.3%; in experiment [2], -18.6%; in experiment [3], -16.6%; in experiment [4] it was -5.9%; in experiment [5] it was 28.6%; in experiment [6], 44.5%.
`Oc1[nH]c2ccccc2c1N=NC1=NCCCCN1`: the growth inhibition is -33.2% in experiment [1]; -36.5% in experiment [2]; -6.65% in experiment [3]; 15.7% in experiment [4]; -3.35% in experiment [5]; -14.7% in experiment [6].
For the compound `CCCCCCCOC(=O)C(N)c1ccccc1` (stereo unspecified), the growth inhibition in experiment [1] is -5.2%; in experiment [2], -32.1%; in experiment [3], -22.4%; in experiment [4], 7.5%; in experiment [5], -7.6%; in experiment [6] it was 4.1%.
As to `CCOC(=O)C1=C(Nc2ccc(Cl)c(Cl)c2)OC/C1=N\NC(=O)Cc1ccccc1`, the growth inhibition in experiment [1] is -49.8%; in experiment [2] it was -22%; in experiment [3], -4.05%; in experiment [4] it was -12%; in experiment [5], -11.7%; in experiment [6], -35.4%.
Consider `Cn1c(=O)c2c(ncn2CCNCC(O)c2cc(C(C)(C)C)c(O)c(C(C)(C)C)c2)n(C)c1=O` (stereo unspecified), for which the growth inhibition in experiment [1] was 31.2%; in experiment [2] it was 6.35%; in experiment [3] it was 19%; in experiment [4], 16.8%; in experiment [5], -3.2%; in experiment [6], 11.2%.
For the compound `Cc1ccc(/C=N/NS(=O)(=O)c2ccc(/C=C3\NC(=O)NC3=O)cc2)cc1`, the growth inhibition in experiment [1] was -16.8%; in experiment [2], -6.1%; in experiment [3] it was -31.4%; in experiment [4], -6.55%; in experiment [5] it was -41.2%; in experiment [6] it was 1.75%.
For `Nc1ccc(C(C(=O)O)c2ccccc2)cc1` (stereo unspecified), the growth inhibition in experiment [1] was 10.4%; in experiment [2] it was 15.8%; in experiment [3], 12.6%; in experiment [4], 1.4%; in experiment [5], 20.1%; in experiment [6], 10.9%.
Turning to `CC(=O)N1CCN(C=S)CC1`, the growth inhibition was -16.5% in experiment [1]; -9.6% in experiment [2]; -5.65% in experiment [3]; 15.8% in experiment [4]; -4.05% in experiment [5]; -15.5% in experiment [6].
As to `C=C1C(=O)O[C@H]2C3OC3(C)CC/C=C(/C(=O)OC)[C@@H](OC(C)=O)[C@H](OC(=O)C3(C)OC3C)[C@H]12` (stereo partly specified), the growth inhibition was 12.6% in experiment [1]; 31.8% in experiment [2]; 13.5% in experiment [3]; 22.4% in experiment [4]; 5.55% in experiment [5]; 8.85% in experiment [6].
Take `COC(=O)C1=C(C)NC(C)=C(C(=O)OC)C1c1cccc(N=O)c1`: the growth inhibition in experiment [1] was 9.85%; in experiment [2], 6.5%; in experiment [3], 13.3%; in experiment [4] it was 4.4%; in experiment [5], 26.6%; in experiment [6] it was 78.2% (active).
As to `Clc1ccc(C(=C=C(c2ccccc2)c2ccccc2)c2ccc(Cl)cc2)cc1`, the growth inhibition in experiment [1] was 33.7%; in experiment [2], 13.8%; in experiment [3], -4.4%; in experiment [4], 20.7%; in experiment [5] it was 5.55%; in experiment [6], 25.9%.
With `CCN=c1c([N+](=O)[O-])c(NC(=O)c2ccccc2)sn1CC`, the growth inhibition in experiment [1] is -9.1%; in experiment [2] it was -5.65%; in experiment [3], -5.5%; in experiment [4] it was 28%; in experiment [5] it was -7.75%; in experiment [6], -5.7%.
In the case of `Cc1nc(N)nc(CCC(=O)Nc2cccc(C(F)(F)F)c2)c1-c1ccc(Cl)cc1`, the growth inhibition in experiment [1] is 12.2%; in experiment [2] it was -2.9%; in experiment [3] it was 6.7%; in experiment [4] it was 7.45%; in experiment [5], -3.6%; in experiment [6], 11.1%.
For `Cc1cc2c(c(N)c1C)C(=O)c1ccccc1C2=O`, the growth inhibition in experiment [1] was 18.4%; in experiment [2] it was 11.4%; in experiment [3] it was 31.7%; in experiment [4], 10.9%; in experiment [5], 26.2%; in experiment [6] it was 6.7%.
`CCCC(=O)Nc1cn(COC)c(C(=O)N2C[C@H]3C[C@@]34C2=CC(=O)c2[nH]cc(C)c24)n1`: the growth inhibition in experiment [1] is 49.9%; in experiment [2], 22.1%; in experiment [3], 56%; in experiment [4], 19.9%; in experiment [5] it was 40.8%; in experiment [6] it was 58.8%.
As to `CC(C)OC(=S)SCC(=O)c1ccc(-c2ccccc2)cc1`, the growth inhibition was 1.7% in experiment [1]; 17.5% in experiment [2]; 21.3% in experiment [3]; -2.45% in experiment [4]; 30.9% in experiment [5]; 8.75% in experiment [6].
`Cn1c(=O)c2[nH]c(Cl)nc2n(C)c1=O`: the growth inhibition is 9.6% in experiment [1]; -23.6% in experiment [2]; 6.7% in experiment [3]; -3.8% in experiment [4]; -16.6% in experiment [5]; -8.55% in experiment [6].
As for `O=[N+]([O-])c1ccc(/C=C(/c2ccc([N+](=O)[O-])o2)S(=O)(=O)c2ccccc2)o1`, the growth inhibition was 86% (active) in experiment [1]; 67.7% in experiment [2]; 92.1% (active) in experiment [3]; 71.1% (active) in experiment [4]; 61% in experiment [5]; 90.2% (active) in experiment [6].

Values taken from PubChem BioAssay (NCI).
